Measurements as given in PubChem BioAssay AID504847 (National Center for Advancing Translational Sciences (NCATS), 2011).
Out of some 400,000 compounds screened, about 3,700 (0.93%) were called active. Roughly 3% stayed inconclusive and do not appear here. The call rests on the fitted dose curve; in most records, active means well fitted inhibition curve with a large enough effect; inconclusive means small, poorly fitted or top-dose-only effect, or another doubt; inactive means no such curve, though single readings can be large or run the other way. Shown is part of a subset that was picked to be rich in actives.

Target: Vitamin D3 receptor (Homo sapiens) (UniProt P11473)
Experiment: Inhibitors of the vitamin D receptor (VDR): qHTS
Conditions: VDR-SRC2-3 peptide fluorescence polarization, 2 h; max response, negative = inhibition: stronger effect = lower value
Outline: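 Fluorescence polarization assay of small-molecule disruption of VDR binding to coregulator peptide SRC2-3. Compounds and controls pin-transferred, then read after 2 h incubation at ambient room temperature.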
On the % scale 0 is the no-effect control and ±100 the full control effect; potency means the concentration at half of the fitted maximal effect.

Sequence of Vitamin D3 receptor (Homo sapiens) (P11473 whole entry, looked up): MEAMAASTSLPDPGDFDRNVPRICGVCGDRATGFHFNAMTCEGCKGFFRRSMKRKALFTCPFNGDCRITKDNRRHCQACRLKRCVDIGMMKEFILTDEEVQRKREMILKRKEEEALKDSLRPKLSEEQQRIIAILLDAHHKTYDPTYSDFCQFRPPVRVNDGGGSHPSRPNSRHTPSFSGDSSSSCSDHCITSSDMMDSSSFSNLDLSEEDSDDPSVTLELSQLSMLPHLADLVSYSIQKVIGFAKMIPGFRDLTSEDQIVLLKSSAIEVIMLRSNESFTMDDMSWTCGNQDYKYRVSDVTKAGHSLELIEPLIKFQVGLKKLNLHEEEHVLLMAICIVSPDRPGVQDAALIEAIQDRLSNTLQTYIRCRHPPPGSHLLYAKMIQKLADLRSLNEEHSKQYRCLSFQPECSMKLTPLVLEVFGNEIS

Row | Compound | max response, negative = inhibition | Potency
1 | C=CC(C1=CC(=O)C=CC1=O)c1ccc(O)cc1 (stereo not drawn) |  | 39.8 µM (active)
2 | CC[C@]1([C@H]2O[C@@H]([C@@H]3O[C@](O)(CO)[C@@H](C)C[C@H]3C)C[C@H]2C)CC[C@@H]([C@]2(C)CC[C@@]3(C[C@@H](O)[C@@H](C)[C@@H]([C@H](C)[C@H](OC)[C@H](C)C(=O)O)O3)O2)O1 | 3.44% (inactive) | 
3 | Cc1cccn2c(=O)c(C(=O)NC(C)c3ccccc3)cnc12 (stereo not drawn) | -16% (inactive) | 
4 | COc1ccc(-c2cc(C(=O)NC(C(=O)O)C(C)C)c(C)o2)cc1OC (stereo not drawn) | -0.859% (inactive) | 
5 | CCOc1ccc(NC(=O)c2c(NC(=O)Cc3ccccc3)sc3c2CCCCC3)cc1 |  | 17.8 µM (active)
6 | CCOC(=O)C1=NOC(Cn2cc(C(C)=O)c(=O)[nH]c2=O)C1 (stereo not drawn) | 1.11% (inactive) | 
7 | COc1ccc(Cc2nc3ccc(C(=O)NCc4ccc(OC)cc4OC)cc3o2)cc1 | 0.0782% (inactive) | 
8 | COc1ccc2[nH]c3c(c2c1)CCN(C(=O)CCC1CCCC1)C3c1ccc(F)cc1 (stereo not drawn) | 12.3% (inactive) | 
9 | Cc1cccn2c(=O)c3cc(C(=O)NC4CCCCC4)sc3nc12 | 8.23% (inactive) | 
10 | O=S(=O)(Nc1cccc2cccnc12)c1cccc2cccnc12 | -4.84% (inactive) | 
11 | COc1cc(Cl)c(C)cc1NC(=O)CCc1nc2cccnc2n1Cc1cccs1 | 3.57% (inactive) | 
12 | COc1ccc(OC)c(-n2c(-c3ccn[nH]3)n[nH]c2=S)c1 | -3.11% (inactive) | 
13 | COc1cccc(C(=O)CC(=O)C(=O)Nc2ccc([N+](=O)[O-])cc2C)c1 | -6.66% (inactive) | 
14 | COc1cc(C(=O)Nc2ccc(-n3c(C)nc4ccccc4c3=O)cc2)cc(OC)c1OC | -3.22% (inactive) | 
15 | Cc1nc([N+](=O)[O-])nn1C12CC3CC(CC(Br)(C3)C1)C2 |  | 20 µM (active)
16 | Cc1cccc(N2CCN(C(=O)CCn3c(=O)c4cccn4c4cccnc43)CC2C)c1 (stereo not drawn) | -1.09% (inactive) | 
17 | CN(C(=O)CSc1nc2ccc(NC(=O)COc3ccccc3)cc2s1)c1ccccc1 | 3.21% (inactive) | 
18 | O=C(CSc1nc(-c2cccc(F)c2)[nH]c1-c1ccccc1)Nc1ccc2c(c1)OCO2 | -7.99% (inactive) | 
19 | CCOc1cccc(NC(=O)CSc2ncc(-c3ccc(Cl)cc3)[nH]2)c1 | -19.8% (inactive) | 
20 | Cc1cccc(C2CC(=O)Oc3c2c(=O)n(C)c2ccccc32)c1 (stereo not drawn) | 0.823% (inactive) | 
21 | O=C(NCCc1ccc(Cl)cc1)c1ccc2c(c1)N(Cc1ccc(F)cc1)C(=O)CS2 | -1.91% (inactive) | 
22 | O=C1/C(=C\c2ccc([N+](=O)[O-])cc2)CS(=O)(=O)C/C1=C/c1ccc([N+](=O)[O-])cc1 |  | 39.8 µM (active)
23 | COc1ccc(Cl)cc1NC(=O)CSc1nc(-c2cccs2)cc(C(F)(F)F)n1 | -17% (inactive) | 
24 | COc1ccccc1CNc1nccn(-c2ccc(F)cc2)c1=O | 6.76% (inactive) | 

Row | Compound | max response, negative = inhibition | Potency
25 | CCCC(=O)Nc1ccc(NC(=O)c2sc3ccccc3c2Cl)cc1 | 1.71% (inactive) | 
26 | CCOC(OCC)OCC | -7.21% (inactive) | 
27 | COc1ccc(CCN2C(=O)c3oc4cc(C)cc(C)c4c(=O)c3C2c2ccccc2F)cc1OC (stereo not drawn) | 4.42% (inactive) | 
28 | CCC(CC)c1nnc(NC(=O)C2CCN(C(=O)c3ccco3)CC2)s1 |  | 89.1 µM (active)
29 | Cc1ccc(OCC(=O)Nc2ccc(OCc3cc(=O)n4c(C)csc4n3)cc2)cc1C | -8.2% (inactive) | 
30 | CC/C(O)=N\S(=O)(=O)c1ccc(N=NN(C)C)cc1 | 15.8% (inactive) | 
31 | Cc1oc(-c2ccccc2)nc1Cn1c(SCc2cccc(C(F)(F)F)c2)nc2cccnc21 | 2.78% (inactive) | 
32 | COc1cc(C(=S)N2CCOCC2)cc(OC)c1OC(=O)c1cc([N+](=O)[O-])cc([N+](=O)[O-])c1 | -18.9% (inactive) | 
33 | COc1ccc(CC(=O)NCC(=O)N/N=C/c2cc(Br)ccc2OC)cc1 | 13.7% (inactive) | 
34 | CCOc1ccc(NC(=O)c2c(NC(=O)Cc3ccccc3)sc3c2CCC(C)C3)cc1 (stereo not drawn) |  | 79.4 µM (active)
35 | H-EHIPA-OH | 2.51% (inactive) | 
36 | COC(=O)c1sc(N2CCN(Cc3ccccc3)CC2)nc1N | 1.38% (inactive) | 
37 | O=C(c1cccnc1)N(c1cc2sc(=O)oc2c2ccccc12)S(=O)(=O)c1ccccc1 |  | 25.1 µM (active)
38 | COc1cc(/C=N/O)cc(Br)c1OCc1cccc(Cl)c1 | 4.44% (inactive) | 
39 | CCCn1c2ccccc2c2cnn(CC(=O)N(CC)c3cc(C)ccc3C)c(=O)c21 | 3.02% (inactive) | 
40 | CC(=O)c1c(C)n(S(=O)(=O)c2ccc(Cl)cc2)c2ccc(NS(=O)(=O)c3ccc(Cl)cc3)cc12 |  | 79.4 µM (active)
41 | CCc1nnc(NC(=O)C2CCN(C(=O)c3ccccc3C)CC2)s1 | 0.925% (inactive) | 
42 | Nc1ccccc1SC(C[N+](=O)[O-])c1ccccc1 (stereo not drawn) |  | 3.55 µM (active)
43 | O=C(Nc1c(C(=O)N2CCN(c3ccc(F)cc3)CC2)oc2ccccc12)c1ccco1 | -2.38% (inactive) | 
44 | O=[N+]([O-])/C=C/c1ccc2c(ccn2Cc2ccccc2)c1 |  | 6.31 µM (active)
45 | CCOc1ccc(CNC(=O)c2cc(=O)[nH]c3ccc(S(=O)(=O)N4CCCCC4)cc23)cc1 | 6.6% (inactive) | 
46 | C=CCOc1ccc(/C=N/NC(=O)C(C)Sc2ccccn2)cc1OCC (stereo not drawn) | -3.04% (inactive) | 
47 | Cc1cccc(N2C(=O)c3ccc(C(=O)Nc4cccc(C(=O)O)c4)cc3C2=O)c1 | 13.1% (inactive) | 
48 | Clc1cccc(-c2nc3nc4ccccc4nc3n2Cc2ccco2)c1 | 4.83% (inactive) | 

Row | Compound | max response, negative = inhibition | Potency
49 | CC(C)=CCN1CCC2(CCc3ccccc32)CC1 | 10% (inactive) | 
50 | CCC(CO)Oc1cc(NC(=O)c2ccc(Cl)cc2)c2ncn(C(C)C)c2c1 (stereo not drawn) | -27.1% (inactive) | 
51 | CCOc1ccc(NC(=O)Cn2c(C)ccc(C#N)c2=O)cc1 | -0.0869% (inactive) | 
52 | CC1CCN(c2nc3ccc(C(=O)N4CCN(c5ccccc5)CC4)cc3s2)CC1 | 19.1% (inactive) | 
53 | COC(=O)c1ccc(Cn2c(SCC(=O)N(C)c3ccccc3)nc3ccccc32)cc1 | 14.3% (inactive) | 
54 | CCOc1ccc2nc(N3CCC(C(=O)Nc4cc(C)ccc4C)CC3)sc2c1 | -0.819% (inactive) | 
55 | CCNc1ncc2ncc(=O)n(CCc3ccccc3)c2n1 | -21% (inactive) | 
56 | COc1ccc(-n2ccnc(NCCc3ccc(Cl)cc3)c2=O)cc1OC | 6.6% (inactive) | 
57 | CCOc1ccc(N(CC)C(=O)c2cc3c(=O)oc4ccccc4c3s2)cc1 | -18% (inactive) | 
58 | Nc1scc[n+]1Cc1cccc2cccnc12 | 4.69% (inactive) | 
59 | Cc1cccc2nc(-c3ccc(Cl)s3)c(Nc3ccc4c(c3)OCCO4)n12 | -14.5% (inactive) | 
60 | COc1ccc(C(=O)NC(C)CCc2ccccc2)c(OC)c1 (stereo not drawn) | -15.7% (inactive) | 
61 | O=C(O)CCn1cc(/C=C/C(=O)c2ccc(Cl)cc2)c(-c2cccc(Br)c2)n1 |  | 15.8 µM (active)
62 | Cc1nc(-c2ccccc2)sc1C(=O)/C=C/c1ccccc1 |  | 79.4 µM (active)
63 | Cc1ccc(-c2nc(=N)sn2Cc2ccccc2)cc1 |  | 17.8 µM (active)
64 | Cc1ccc(-n2nc(-c3ccco3)cc2C(=O)NCc2cccnc2)cc1 |  | 70.8 µM (active)
65 | COc1ccccc1-c1nnc(SCC(N)=O)o1 | 10.5% (inactive) | 
66 | CCn1c(SC)nc(O)c(C(c2ccc(OC)c(O)c2)c2c(O)nc(SC)n(CC)c2=O)c1=O |  | 35.5 µM (active)
67 | O=C(c1ccco1)N1CCC2(CC1)CN(c1ncccn1)C2 | -6.75% (inactive) | 
68 | COc1cc(C(=O)Nc2ccc(OCc3cc(=O)n4ccc(C)cc4n3)cc2)cc(OC)c1OC | 15.3% (inactive) | 
69 | Cc1ccc(NC(=O)CSc2nc3c([nH]c4ccccc43)c(=O)n2-c2ccccc2)c(C)c1 | 3.26% (inactive) | 
70 | O=C(c1cccc(F)c1)N1CCC2(CCCN(Cc3ccncc3)C2)CC1 | -10.4% (inactive) | 
71 | Nc1ncnc2c1c(I)cn2[C@@H]1C[C@H](N)[C@@H](O)[C@H]1O | -8.19% (inactive) | 
72 | CCc1cc2c(cc3c(=O)n(CC(=O)NCc4cccc(Cl)c4)nc(CC)n32)s1 | -17.2% (inactive) | 

Row | Compound | max response, negative = inhibition | Potency
73 | CSc1sc(C(=O)NC(=O)NCc2cccnc2)c(C)c1-c1ccon1 | 1.93% (inactive) | 
74 | O=C(O)C(c1ccccc1)N1C(=O)/C(=C\c2ccc(-c3cccc(Cl)c3)o2)SC1=S (stereo not drawn) |  | 79.4 µM (active)
75 | CC(C)c1ccc(NC(=S)NNc2ccc(Cl)c(C(=O)O)c2)cc1 |  | 39.8 µM (active)
76 | Cc1ccc(C)c(N2CCN(S(=O)(=O)c3ccc4c(c3)C(C(C)C)C(=O)N4)CC2)c1 (stereo not drawn) | 8% (inactive) | 
77 | COc1ccc(N2CCN(c3nc(-c4ccccc4F)nc4ccccc34)CC2)cc1 | 21.1% (inactive) | 
78 | Cc1c(-c2nc(-c3ccc4c(c3)OCO4)no2)nnn1-c1ccc(Br)cc1F | 14.1% (inactive) | 
79 | CC(=O)c1ccccc1NC(=O)C1CC(=O)N(c2ccc3c(c2)OCCO3)C1 (stereo not drawn) | 0.279% (inactive) | 
80 | COc1cc(C(=O)N2CCC(c3ccncc3)CC2)cc(OC)c1OC | 6.52% (inactive) | 
81 | COc1ccccc1NC(=O)/C=C/C(N)=O | 1.2% (inactive) | 
82 | O=C(/C(=C/c1cccc(Cl)c1)c1nc2ccccc2[nH]1)c1ccccc1 |  | 79.4 µM (active)
83 | COc1cc(OC)c2c(c1Cl)OC1(C2=O)C(O)=CC(=O)CC1C (stereo not drawn) | 1.06% (inactive) | 
84 | COc1cccc2c1cc1c(=O)n(CC(=O)N3CCN(c4cccc(Cl)c4)CC3)nc(C)n12 | -15.1% (inactive) | 
85 | CN(C)c1nccc(NCc2ccccc2)c1C#N | 28.6% (inactive) | 
86 | COc1ccc(NC(=O)C(=O)NCc2ccco2)cc1 | -7.31% (inactive) | 
87 | CC(C)(C)C(=O)CSc1nc2ccccc2o1 | -1.66% (inactive) | 
88 | CCCCCn1c(CCCNC(=O)c2ccccc2OC)nc2ccccc21 | 10.5% (inactive) | 
89 | O=C(c1csnn1)N1CCC[C@@]2(CCN(c3cccc(-c4ccccc4)c3)C2)C1 |  | 44.7 µM (active)
90 | N#Cc1ccccc1-n1c(N)c(C(=O)N2CCCC2)sc1=S |  | 50.1 µM (active)
91 | O=c1[nH]c(SCc2cccc(F)c2)nc2ccccc12 | -6.23% (inactive) | 
92 | Cc1cc(C)c(-c2n[nH]c3c2C(c2ccccc2F)N(CCO)C3=O)c(O)c1 (stereo not drawn) | 7.23% (inactive) | 
93 | Cc1cccc(C(=O)N2CCc3cc(CNC(=O)Cc4ccc(F)cc4)ccc32)c1 | 6.68% (inactive) | 
